Experimental data: PubChem BioAssay
Potency and affinity values are given separately. Inconclusive results are not listed. Activity calls are given as the source filed them. Unless noted, no rule for the calls is given here.

Experiments:
[1] = cytotoxicity in PAX8-dependent RMG-1 cells, dose response, cell-based, cherry-pick (AID 687029;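 active = signal drop whose fitted half-maximal concentration is at most twice the top valid dose, in every test run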;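 also: cells exposed to compound for 96 hours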); conditions: RMG-1 viability, CellTiterGlo ATP luminescence, 96 h; series mostly up to 35 µM
[2] = cytotoxicity in IOSE-T80 ovarian epithelial cells, dose response, selectivity assay for PAX8 inhibitor project, cell-based, cherry-pick (AID 687032;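 active = fitted half-maximal concentration for viability loss no higher than twice the top valid dose, in every repeat run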;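 also: cells exposed to compound for 96 h before reading; 0% = neutral control wells and -100% = 2 µM mitoxantrone kill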); conditions: CellTiterGlo ATP luminescence, 96 h; series mostly up to 35 µM
[3] = inhibitors of CMV-promoter luciferase reporter, dose response, counter-screen for Pax8 inhibitor project, cell-based, HEK293, luminescence, dry powder (AID 743020;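 active = signal-lowering compounds whose fitted half-maximal concentration is at or below twice the top tested dose in every run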;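 also: HEK293 cells stably expressing the CMV luciferase reporter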); conditions: SteadyGlo luminescence, 24 h; series mostly up to 35 µM
[4] = IGROV1 ovarian cancer cell cytotoxicity, dose response, PAX8 inhibitor project, plate reader, dry powder samples (AID 743043); conditions: series mostly up to 35 µM;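 also: more negative means fewer viable cells or more cytotoxicity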
[5] = A2780 ovarian cancer cell cytotoxicity, dose response, cytotoxicity control, plate reader, dry powder samples (AID 743046); conditions: series mostly up to 35 µM;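 also: 0% = neutral control wells and -100% = cytotoxic reference compound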
[6] = cytotoxicity in OVCAR8 ovarian cancer cells, dose response, PAX8 project, cell-based, plate reader, dry powder samples (AID 743197); conditions: series mostly up to 35 µM
[7] = NIH:OVCAR-3 ovarian cancer cell cytotoxicity, dose response, PAX8 inhibitor project, plate reader, dry powder samples (AID 743044); conditions: NIH:OVCAR-3 ovarian cancer cell viability; max activity: at 35 µM, hits give low values unless noted; series mostly up to 50 µM
[8] = IOSE-T80 ovarian epithelial cell cytotoxicity, dose response, cytotoxicity control for PAX8 inhibitor project, plate reader, dry powder samples (AID 743045); conditions: IOSE-T80 ovarian epithelial cells; series mostly up to 35 µM;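 also: 0% = neutral control median and -100% = positive control median; more negative values mean more cell killing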
[9] = non-specific cell cytotoxicity, dose response, cytotoxicity control for PAX8 inhibitor project, plate reader, dry powder samples (AID 743021); conditions: cell line, non-specific cytotoxicity counter-screen; series mostly up to 35 µM

C[C@H](CO)N1C[C@H](C)[C@@H](CN(C)S(=O)(=O)c2ccc(Cl)cc2)OCCCC[C@H](C)Oc2ccc(NS(=O)(=O)c3ccccc3)cc2C1=O
inactive: outcome [1] | outcome [2] | outcome [3] | outcome [4] | outcome [5] | outcome [6]

CCc1cnc(N2[C@@H](C#N)[C@@H](c3ccc(C#CC(C)C)cc3)[C@@H]2CO)s1
inactive: outcome [1] | outcome [2] | outcome [3] | max activity [7] 27.5% [at 1 µM, hits give low values] | outcome [8] | outcome [6]

COc1ccc2c3c(n(C)c2c1)[C@H](CO)NCC31CCN(Cc2cc(-c3ccccc3)on2)CC1
inactive: outcome [1] | outcome [2] | outcome [3] | max activity [7] 40.6% [at 0.5 µM, hits give low values] | outcome [8] | outcome [5]

C[C@H](CO)N1C[C@H](C)[C@H](CN(C)Cc2ccc(C(F)(F)F)cc2)OCCCC[C@H](C)Oc2ccc(NC(=O)Cc3ccccc3)cc2C1=O
inactive: outcome [1] | outcome [2] | outcome [3] | outcome [8]

C[C@@H]1CN([C@H](C)CO)C(=O)c2cc(NC(=O)Nc3ccc(C(F)(F)F)cc3)ccc2O[C@@H](C)CCCCO[C@@H]1CN(C)Cc1ccccc1
inactive: outcome [1] | outcome [2] | outcome [3] | outcome [8]

COc1ccc(-c2ccc(C3[C@@H]4CN(Cc5cc(OC)cc(OC)c5)C[C@H]3N4)cc2)cc1 (stereo not given in full)
inactive: outcome [1] | outcome [2] | outcome [3] | max activity [7] -15.8% [at 16 µM, hits give low values] | activity change, negative = cytotoxicity [8] 6.64% [at 8 µM] | outcome [5]

C[C@@H]1CCCCO[C@H](CN(C)Cc2ccc(Cl)c(Cl)c2)[C@@H](C)CN([C@@H](C)CO)C(=O)c2cc(NC(=O)c3ccccc3)ccc2O1
inactive: outcome [1] | outcome [2] | outcome [3] | outcome [8] | outcome [5]

Cc1ccc(-c2ccc(C3[C@@H]4CN(C(=O)Nc5ccc(C(F)(F)F)cc5)C[C@H]3N4)cc2)cc1 (stereo not given in full)
inactive: outcome [1] | outcome [2] | outcome [3] | outcome [4] | outcome [5]

C[C@@H]1CN([C@@H](C)CO)C(=O)Cc2cc(NS(=O)(=O)c3ccc(Cl)cc3)ccc2O[C@@H]1CN(C)CC1CCCCC1
inactive: outcome [1] | outcome [2] | outcome [3] | outcome [8] | outcome [5] | outcome [6]

CCS(=O)(=O)N1CC(=O)N2[C@H](CO)[C@@H](c3ccc(-c4ccccc4F)cc3)[C@H]2C1
inactive: outcome [1] | outcome [2] | outcome [3] | outcome [8] | outcome [5]

CCCNC(=O)N(C)C[C@H]1N[C@@H](CO)[C@@H]1c1ccc(C2=CCCCC2)cc1
inactive: outcome [1] | outcome [2] | outcome [3] | outcome [5]

N#C[C@H]1[C@@H](c2ccc(C#Cc3ccc(F)cc3)cc2)[C@H](CO)N1C(=O)C1CCCC1
inactive: outcome [1] | outcome [2] | outcome [3] | outcome [8]

COc1ccc(-c2ccc3c(c2)[C@H]2[C@H](CCN2S(=O)(=O)c2ccc(F)cc2)[C@H](CO)N3C)cc1
inactive: outcome [1] | outcome [2] | outcome [3] | outcome [8] | outcome [5]

C[C@@H]1CCCCO[C@H](CN(C)CC2CCCCC2)[C@H](C)CN([C@H](C)CO)C(=O)c2cc(NS(=O)(=O)c3ccccc3)ccc2O1
inactive: outcome [1] | outcome [2] | outcome [3] | outcome [8] | outcome [5]

COc1ccc(NC(=O)Nc2ccc3c(c2)C(=O)N([C@H](C)CO)C[C@@H](C)[C@H](CN(C)Cc2ccc(C(F)(F)F)cc2)OCCCC[C@H](C)O3)cc1
inactive: outcome [1] | outcome [2] | outcome [3] | outcome [8] | outcome [5]

Cc1ccc(S(=O)(=O)Nc2ccc3c(c2)C(=O)N([C@@H](C)CO)C[C@@H](C)[C@H](CN(C)Cc2ccc(C(F)(F)F)cc2)OCCCC[C@@H](C)O3)cc1
inactive: outcome [1] | outcome [2] | outcome [3] | outcome [8] | outcome [5]

O=C(Nc1cccc(F)c1)N1CCCCN2[C@H](CO)[C@@H](c3ccc(-c4ccccc4F)cc3)[C@H]2C1
inactive: outcome [1] | outcome [2] | outcome [3] | outcome [8] | outcome [5] | outcome [6]

Fc1cccc(CN2C[C@@H]3N[C@H](C2)[C@@H]3c2ccc(-c3cccc(F)c3)cc2)c1
inactive: outcome [1] | outcome [2] | outcome [3] | outcome [4] | outcome [5]

C[C@@H]1CN([C@H](C)CO)C(=O)c2cc(NC(=O)CCCCCC(=O)Nc3ccccc3N)ccc2O[C@@H]1CN(C)Cc1ccc(C(F)(F)F)cc1
inactive: outcome [1] | outcome [2] | outcome [3] | outcome [8] | outcome [5] | outcome [6]

COc1ccccc1NC(=O)N1CCCCN2[C@H](CO)[C@H](c3ccc(-c4cccc(C)c4)cc3)[C@H]2C1
inactive: outcome [1] | outcome [2] | outcome [3] | outcome [8] | outcome [5] | outcome [6]

COc1ccc(S(=O)(=O)N2CCCCN3[C@H](CO)[C@H](c4ccc(C#CC(C)C)cc4)[C@H]3C2)cc1
inactive: outcome [1] | outcome [2] | outcome [3] | outcome [5] | outcome [6]

Cc1ccc(S(=O)(=O)Nc2ccc3c(c2)CC(=O)N([C@@H](C)CO)C[C@H](C)[C@@H](CN(C)Cc2ccc(Oc4ccccc4)cc2)O3)cc1
inactive: outcome [1] | outcome [2] | outcome [3] | outcome [4] | outcome [6]

C[C@@H]1CN([C@H](C)CO)C(=O)c2cc(NC(=O)Nc3ccc(C(F)(F)F)cc3)ccc2O[C@@H](C)CCCCO[C@H]1CN(C)Cc1ccc2c(c1)OCO2
inactive: outcome [1] | outcome [2] | outcome [3] | max activity [7] -34.3% | outcome [8] | outcome [5]

Cc1ccccc1-c1ccc(C2[C@@H]3CN(C(=O)Nc4cccc(F)c4)C[C@H]2N3)cc1 (stereo not given in full)
inactive: outcome [1] | outcome [2] | outcome [3] | outcome [8] | outcome [5] | outcome [6]

O=C(Nc1ccc(F)cc1)N1C[C@@H]2N[C@H](C1)C2c1ccc(-c2ccccc2F)cc1 (stereo not given in full)
inactive: outcome [1] | outcome [2] | outcome [3] | outcome [8] | outcome [5]

COc1ccccc1-c1ccc([C@@H]2[C@@H]3CN(S(=O)(=O)c4ccc(-c5ccccc5)cc4)C[C@H]2N3)cc1
inactive: outcome [1] | outcome [2] | outcome [3] | outcome [8] | outcome [5]

O=C(C[C@H]1CC[C@H]2[C@@H](COC[C@@H](O)CN2S(=O)(=O)c2cccc(Cl)c2)O1)Nc1ccc(-c2ccccc2)cc1
inactive: outcome [1] | outcome [2] | outcome [3] | outcome [8] | outcome [5]

O=C(Nc1cccc(F)c1)N1C[C@@H]2N[C@H](C1)C2c1ccc(-c2ccc(F)cc2)cc1 (stereo not given in full)
inactive: outcome [5]

COc1ccc(S(=O)(=O)Nc2ccc3c(c2)C(=O)N([C@@H](C)CO)C[C@H](C)[C@H](CN(C)Cc2ccc(C(F)(F)F)cc2)OCCCC[C@H](C)O3)cc1
inactive: outcome [5]

C[C@H]1CCCCO[C@H](CN(C)C(=O)Nc2ccc(C(F)(F)F)cc2)[C@@H](C)CN([C@@H](C)CO)C(=O)c2cc(NC(=O)Nc3ccc(F)cc3)ccc2O1
inactive: outcome [4]

C[C@H]1CCCCO[C@H](CN(C)C(=O)Nc2ccc(C(F)(F)F)cc2)[C@@H](C)CN([C@@H](C)CO)C(=O)c2cc(NS(=O)(=O)c3ccc(F)cc3)ccc2O1
inactive: outcome [1] | outcome [2] | outcome [9] | outcome [4] | max activity [7] 19.1% [at 4.2 µM, hits give low values] | outcome [8] | outcome [5]

CC(C)CC#Cc1ccc2c(c1)O[C@H](CN(C)Cc1ccc(F)cc1)[C@H](C)CN([C@H](C)CO)S2(=O)=O
inactive: outcome [1] | outcome [2] | outcome [9] | outcome [4] | max activity [7] 38.6% [at 2.1 µM, hits give low values] | outcome [8] | outcome [5]

C[C@H](CO)N1C[C@H](C)[C@@H](CN(C)C(=O)Nc2cccc3ccccc23)OCCCC[C@H](C)Oc2ccc(NC(=O)c3ccncc3)cc2C1=O
inactive: outcome [1] | outcome [2] | outcome [9] | outcome [4] | max activity [7] -25.1% | outcome [8] | outcome [5] | outcome [6]

C[C@@H]1CN([C@H](C)CO)C(=O)c2cc(NS(=O)(=O)c3ccc(Cl)cc3)ccc2O[C@@H](C)CCCCO[C@H]1CN(C)Cc1ccc(Cl)c(Cl)c1
inactive: outcome [1] | outcome [2] | outcome [9] | outcome [4] | outcome [8] | outcome [5] | outcome [6]

C[C@@H]1CCCCO[C@H](CN(C)S(=O)(=O)c2ccc(Cl)cc2)[C@H](C)CN([C@@H](C)CO)C(=O)c2cc(NS(=O)(=O)c3ccc(F)cc3)ccc2O1
inactive: outcome [1] | outcome [2] | outcome [9] | outcome [4] | max activity [7] -23.5% [at 8 µM, hits give low values] | outcome [8] | outcome [5] | outcome [6]

C[C@@H]1CN([C@H](C)CO)C(=O)c2cc(NC(=O)CCC(F)(F)F)ccc2O[C@@H](C)CCCCO[C@@H]1CN(C)Cc1ccc(C(F)(F)F)cc1
inactive: outcome [1] | outcome [2] | outcome [9] | outcome [4] | outcome [8]

C[C@@H]1CCCCO[C@H](CN(C)Cc2ccc(Cl)c(Cl)c2)[C@@H](C)CN([C@@H](C)CO)C(=O)c2cc(NC(=O)Nc3ccc(C(F)(F)F)cc3)ccc2O1
inactive: outcome [1] | outcome [2] | outcome [9] | outcome [4] | outcome [8] | outcome [5]

C[C@H](CO)N1C[C@H](C)[C@H](CN(C)Cc2ccc(C(F)(F)F)cc2)OCCCC[C@H](C)Oc2ccc(NC(=O)CCC(F)(F)F)cc2C1=O
inactive: outcome [1] | outcome [2] | outcome [9] | outcome [4] | outcome [8] | outcome [5]

C[C@@H]1CCCCO[C@H](CN(C)Cc2ccc3c(c2)OCO3)[C@@H](C)CN([C@@H](C)CO)C(=O)c2cc(NC(=O)Nc3ccc(C(F)(F)F)cc3)ccc2O1
inactive: outcome [1] | outcome [2] | outcome [9] | outcome [4] | max activity [7] -12% | outcome [8] | outcome [5]

C[C@@H]1CN([C@@H](C)CO)C(=O)c2cc(NC(=O)Nc3ccc(F)cc3)ccc2O[C@@H](C)CCCCO[C@@H]1CN(C)Cc1ccc(C(F)(F)F)cc1
inactive: outcome [1] | outcome [2] | outcome [9] | outcome [4] | outcome [8]
